# Source: PubChem BioAssay (National Center for Advancing Translational Sciences (NCATS))
# FMDV antiviral = foot and mouth disease virus antiviral activity | FMDV antiviral cell-based qHTS | Potency, µM (doses to about 57.9 µM), actives largely listed as inhibitors | actives 1.2% (n = 410,000); calls by dose curve; tested in HEK293T cells; note: read-out not given here; nearly all actives have a fitted effect of over 45% in size
# Marburg entry inh = Marburg virus entry inhibition | Marburg virus pseudotyped entry inhibition, cell reporter | Potency, µM (highest dose often 37.8 µM), most hits filed as inhibitors | actives 1.8% (n = 300,000) | AID 540276; calls by dose curve; tested in HEK293 cells
# LASV entry inh = inhibitors of Lassa virus binding or cell entry | Lassa virus pseudotype entry inhibition, cell reporter | Potency, µM (top dose mostly 37.9 µM), actives largely listed as inhibitors | actives 1.2% (n = 300,000); calls by dose curve; tested in HEK293 cells; note: nearly all actives have a fitted effect of over 50% in size
# HCV inhibitor = inhibitors of hepatitis C virus infection | Potency, µM (top dose mostly 41.8 µM), actives largely listed as inhibitors | Huh7.5.1 HCVcc-Cre infection, luciferase reporter, 44 h | AID 651820 | actives 3.4% (n = 340,000); active = well fitted inhibition curve with a large enough effect; inconclusive = small, poorly fitted or top-dose-only effect, or another doubt; inactive = no such curve, though single readings can be large or run the other way
#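 Compounds are dispensed onto cells plated 4 h earlier at 1,000 per well, with HCVcc-Cre virus (about 0.5 moi) added next. Following 44 h of culture, luminescent signal is measured for 15 sec after 15 min with substrate at room temperature.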
# SARS PLpro yeast = inhibitors of SARS-CoV papain-like protease in yeast. S. cerevisiae expressing SARS-CoV PLpro, growth rescue. Potency, µM (top dose mostly 32.9 µM), usual class: activators. actives 0.19% (n = 330,000). AID 485353; calls by dose curve; note: nearly all actives have a fitted effect of over 55% in size
# HCMV inh = human cytomegalovirus inhibition | activity change, negative = inhibition, % at 57.5 µM | AID 1259415 | actives 4.5% (n = 410,000) | HFF cells, HCMV-luciferase reporter, 72 h; hits give low values; in the data active = activity change below about -60%; inconclusive = no clear call, values can overlap the other calls; inactive = above about -39%
#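 Compounds were evaluated in HFFs infected with an HCMV luciferase reporter virus (MOI 1 PFU/cell). Luciferase in lysates collected 72 h post infection served as the replication measure.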
# Numbers stand for hits; - = inactive; ? = inconclusive; . = no result given. Hits are enriched below; roughly 8% of the tested compounds scored in any of these assays.
SMILES,FMDV antiviral,Marburg entry inh,LASV entry inh,HCV inhibitor,SARS PLpro yeast,HCMV inh
COc1cc2c(cc1OC)[C@@H]1O[C@](CCCCN3C(=O)c4ccccc4C3=O)(C2)OC2=C1C(=O)c1ccccc1C2=O,.,-,.,.,.,.
COc1ccc(-n2c(=O)[nH]cc(C(=O)Nc3ccccc3)c2=O)cc1,-,.,.,-,-,-63.8
COCCNC(=O)CCn1c(=O)c2cc(OC)c(OC)cc2n(CC(=O)Nc2ccccc2OC)c1=O,-,-,-,.,.,-
Fc1ccc(-c2csc(-c3nc(-c4ccc(Br)s4)cs3)n2)cc1,-,?,?,.,.,-
Cc1ccc(NC(=O)CSc2ccccc2)cc1S(=O)(=O)N1CCCCC1,?,?,?,12.6µM,-,?
Cc1c(Cl)cccc1NC(=O)c1ccc2nc(C(C)C)oc2c1,?,.,-,.,.,-
CC(=O)c1c(C)[nH]c(C(=O)OCCCCN2C(=O)c3ccccc3C2=O)c1C,12.6µM,8.2µM,?,10µM,-,.
CN(C)S(=O)(=O)c1cc(NC(=O)CN2CCN(c3ccccc3)CC2)ccc1Cl,-,?,3.5µM,-,-,-
CCC(=O)Nc1ccc(CC)cc1-c1nc2ccccc2n(CC(=O)Nc2cccc(OC)c2)c1=O,-,-,-,.,.,-
COc1cc2c(cc1NC(=O)c1cccc([N+](=O)[O-])c1)oc1ccccc12,13µM,?,?,?,-,?
COC(=O)c1ccc(COC(=O)c2[nH]c(C)c(C(C)=O)c2C)o1,12.6µM,?,-,2.24µM,-,-
Cc1nc2ccccc2n1CC(=O)NC(C)C1CC2CCC1C2 (stereo not given),?,?,-,?,-,-65
CC(O)CNc1nc2sc3c(c2c(=O)n1Cc1ccco1)CCCCC3 (stereo not given),-,?,-,-,-,-
C[C@@H](c1ccccc1)N1C[C@H]2CCCN2c2cc(Br)ccc2S1(=O)=O,-,.,?,11µM,-,-
N#CC(c1ccccc1O)N1N=C(c2ccccc2)CC1c1ccccc1 (stereo not given),-,.,.,?,-,-60.7
CN(CC(=O)Nc1ccc(S(=O)(=O)N2CCCC2)cc1)Cc1c(F)cccc1Cl,?,5µM,?,?,-,-70
CCS(=O)(=O)c1ncc(Cl)c(C(=O)Nc2ccc(S(=O)(=O)N3CCC(C)CC3)cc2)n1,14.1µM,?,?,?,-,-99.6
CCOc1ccc(-c2cc(C)[n+](CCO)c(-c3ccc(OCC)cc3)c2)cc1,-,?,?,-,-,-77
CN(CCc1ccccn1)C(=O)c1cc(COc2ccc(F)cc2F)on1,-,-,-,-,-,?
C=CCc1ccc(OCC(O)CN2CCN(c3ccccc3OC)CC2)c(OC)c1 (stereo not given),?,.,.,?,-,-
CCC(Sc1nc2c(sc3ccccc32)c(=O)n1CCCC(=O)NC1CCCC1)C(=O)Nc1cccc(OC)c1 (stereo not given),-,-,-,.,.,-
Cc1ccc(CC(=O)Nc2nccs2)cc1C,-,-,-,-,-,-94
COC1=C(OC)C(=O)C(Sc2ccc3ccccc3c2)=CC1=O,-,?,?,?,.,-81
CC(C)(C)OC(=O)N(CCc1ccccc1)Cc1ccccc1OCc1cccc(NC(=O)C2CCCC2)c1,-,.,.,-,.,-
COc1ccc(S(=O)(=O)NCc2ccc3c(c2)CCN3C(C)=O)cc1OC,-,.,?,.,.,-
SMILES,FMDV antiviral,Marburg entry inh,LASV entry inh,HCV inhibitor,SARS PLpro yeast,HCMV inh
CCC1=C(c2ccc(C)cc2)S(=O)(=O)N=C1N1CCC(C(=O)NCCc2ccc(Cl)cc2)CC1,-,?,.,.,.,-86.5
Cc1cc2ccccc2c(=O)n1CC(=O)N(C)c1ccc(F)cc1,-,-,-,-,-,-103.0
CCOC(=O)N1CCN(Cc2cc(=O)oc3ccc4ccccc4c23)CC1,20µM,-,-,-,-,-
CCc1ccc(S(=O)(=O)Nc2ccc3oc(C)c(C(=O)OCCOC)c3c2)cc1,-,-,-,.,.,-
O=S(=O)(c1ccccc1)N(CC(O)Cn1c2ccccc2c2ccccc21)c1ccccc1 (stereo not given),?,?,?,?,-,-
N#Cc1ccccc1OCC(=O)Nc1cccc(S(=O)(=O)N2CCCC2)c1,-,.,.,?,-,-
CC1CCCCN1S(=O)(=O)c1cccc2cccnc12 (stereo not given),-,.,.,-,-,-
COc1ccc2oc(-c3ccc(NC(=O)c4ccc(Cl)cc4Cl)cc3)nc2c1,?,.,-,.,.,?
Cc1cccc(-n2ccnc2SCC(=O)Nc2cc(C)on2)c1,-,?,-,-,-,-
COc1ccc(NS(=O)(=O)c2ccc(N3CCOCC3)c(NC(=O)c3ccco3)c2)cc1,-,-,?,-,-,-
CC(C)NC(=O)Cn1cc(C(=O)C2CC2)c2ccccc21,-,.,.,-,-,-61.4
CC(C)=CCC/C(C)=C/CO/N=C1\C[C@@H](O)[C@@H](O)[C@@H]2[C@@H]3C(=O)N(c4cccc(Oc5ccccc5)c4)C(=O)[C@@H]3CC[C@@H]12,.,-,.,.,.,.
Fc1ccc(C2c3[nH]c4ccccc4c3CCN2Cc2cccn2-c2ncccn2)cc1 (stereo not given),-,?,?,?,-,-90.9
Cc1ccc(NC(=O)CSc2nc3ccccc3c(=O)n2CCCC(=O)NCCCN2CCOCC2)cc1C,-,?,?,-,-,?
Cn1c(=O)[nH]c(=O)c2c1nc(Br)n2CCOc1ccccc1,17.8µM,-,-,-,-,-
CN(C)C(=O)c1ccc(Nc2nc(-c3cccs3)nc3ccccc23)cc1,-,?,?,2.82µM,-,?
Cc1ccc(/C=C2\C(=O)NC(=S)N(c3ccc(F)cc3)C2=O)o1,31.6µM,.,.,-,-,-
COc1ccc(NC(=O)c2c(NC(=O)CNCC(C)C)sc3c2CCC3)c(OC)c1,-,?,?,10µM,-,-
CCOC(=O)c1ccc(NC(=O)C2(c3ccc(OC)cc3)CCCC2)cc1,?,?,11.2µM,-,-,-
CN(C)c1ccc(CNc2ccc3c(c2)ncn3C)cc1,-,?,-,?,-,-102
CCOC(=O)/C=C/C(=O)Nc1cc(S(=O)(=O)Nc2ccc(OC)cc2)ccc1N1CCOCC1,32µM,?,?,?,-,-
c1ncc(-c2ccoc2)c(NC2CC2)n1,-,.,.,.,.,.
Cc1cc(-c2csc(Nc3ccccn3)n2)ccc1F,-,?,?,6.31µM,-,-
CCCCCOc1ccc(C(=O)N(Cc2ccccc2)C2CCS(=O)(=O)C2)cc1 (stereo not given),-,.,?,.,.,-
Cc1nc(N)nc(N)c1/C=C/C(C)(C)c1ccc(Cl)cc1,?,?,?,?,-,-109.0
COc1ccc(NC(=O)c2oc3ccccc3c2NC(=O)Cc2cccs2)c(OC)c1,-,-,?,.,.,-
Cc1cc(OCCn2c(C3CC(=O)N(Cc4ccc(F)cc4)C3)nc3ccccc32)ccc1Cl (stereo not given),?,-,-,.,.,-
Cc1c(C(=O)NCc2cccc([N+](=O)[O-])c2)sc(=O)n1Cc1cccc(F)c1,-,.,.,.,.,-61
CN(Cc1ccccc1)C(=O)c1ccc(NC(=O)Cc2ccc(NC(=O)C3CCCN(C(=O)C4CCC4)C3)cc2)cc1 (stereo not given),?,.,.,?,.,-
